Measured values published in publication PMC7819943, “Rice protein-binding microarrays: a tool to detect cis-acting elements near promoter regions in rice”.
Whole data set: some 35,000 sequences, median “fluorescence intensity (a.u.)” near 10,000, cut for the highest 2% near 52,000. The full list was thinned out, with the highest values kept by preference.

Molecular target: T1, OsWOX13 (Oryza sativa, UniProt Q5QMM3 1-267)
T1 sequence: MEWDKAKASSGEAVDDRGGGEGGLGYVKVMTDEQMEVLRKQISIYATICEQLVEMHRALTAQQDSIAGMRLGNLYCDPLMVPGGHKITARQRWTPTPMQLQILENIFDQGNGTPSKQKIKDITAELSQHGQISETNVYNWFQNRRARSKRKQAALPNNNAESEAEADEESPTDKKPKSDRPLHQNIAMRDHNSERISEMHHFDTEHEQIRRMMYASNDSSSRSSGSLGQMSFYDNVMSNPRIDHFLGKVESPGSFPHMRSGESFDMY
Assay: protein-binding microarray (RPBM); PBS, 2% BSA, 51.3 ng/ul salmon testes DNA, 50 uM zinc acetate, 200 nM TF, 25 C, 1 h; high values mean tight binding
Details: protein: recombinant; tags: N-terminal polyhistidine and DsRed monomer fusion (pET32a); label: CyDye5-dUTP incorporated in the synthesized complementary strand; 3' TTTTT single-stranded linker to array surface; dsDNA, one strand shown
Method in brief: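 Binding signal is reported as fluorescence intensity per feature (arbitrary units) from an Axon 4000B scanner. Incubation used 200 nM of each Ni–NTA-purified, N-terminally polyhistidine- and DsRed-fused transcription factor from E. coli BL21-CodonPlus on a double-stranded custom Agilent array for 1 h at 25 °C, with 50 µM zinc acetate in the buffer, followed by washing.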

Compared with “ATCTCAATCAGCAACACAAATGACCCTGACCCACGATCCACGGAGTCACCTAGTGCAG”, “GCCGTTAGTTAATTATTATCCGGTAAAGAAGATTAGTAGTCGGAGTCACCTAGTGCAG” is lower in binding signal: 20900 fluorescence intensity (a.u.) for the first, 12200 fluorescence intensity (a.u.) for the second.

Compared with “CGTTTCTTGATTCGATGGTTGATGGATTTTGGTTTGTGGACGGAGTCACCTAGTGCAG”, “AAATATATTCAATTATTGATTTGATGAAACTAATTTCGTACGGAGTCACCTAGTGCAG” is higher in binding signal: 4980 fluorescence intensity (a.u.) for the first, 23500 fluorescence intensity (a.u.) for the second.

First: ATCACCTAATCAATTGAATCCATCAATTCAAGTAGATTCACGGAGTCACCTAGTGCAG
Second: GGCAATCAATTATTAATTGATTAATTCCATGAATAGCACACGGAGTCACCTAGTGCAG
The binding signal of the first is lower: 9390 fluorescence intensity (a.u.) for the first, 64900 fluorescence intensity (a.u.) for the second.

Going from “TTATGAAAATATATTTAATTATTGATTTGATGAAACTAATCGGAGTCACCTAGTGCAG” to “GCACACATGATCAATCAATTAATAGATTAGGTAGGTACGGCGGAGTCACCTAGTGCAG”, the binding signal rises from 5790 fluorescence intensity (a.u.) to 51100 fluorescence intensity (a.u.).

First: ATTGATTTGATGAAACTAATTTACGGCACAATAGCAAATCCGGAGTCACCTAGTGCAG
Second: TATATATATATATATATATAGACACACACATCAACAACAACGGAGTCACCTAGTGCAG
The binding signal of the first is higher: 57600 fluorescence intensity (a.u.) for the first, 16000 fluorescence intensity (a.u.) for the second.

First: TTAATTGCTATGTTTTGACCAGTCAACGCATAGGTCGTTTCGGAGTCACCTAGTGCAG
Second: ATTGCACAGATTGTGACTAATTTGCGAGACGAATCTTTTACGGAGTCACCTAGTGCAG
The binding signal of the first is higher: 15500 fluorescence intensity (a.u.) for the first, 7340 fluorescence intensity (a.u.) for the second.

Compared with “TTGGAATTTGGGGATTGGGAAGAGAGAAATCAGATTGGAACGGAGTCACCTAGTGCAG”, “CGGAAGATTGGAATGGAAATCGGAGAGAGCAGGGGCGGTGCGGAGTCACCTAGTGCAG” is higher in binding signal: 4300 fluorescence intensity (a.u.) for the first, 12800 fluorescence intensity (a.u.) for the second.

Compared with “ATTAATTAGCTGCCCGCAGACAAGACCCGTGACTTTGGCCCGGAGTCACCTAGTGCAG”, “GCTTAATTAACAATCAACATAACTACTAACTAGTGTTGTTCGGAGTCACCTAGTGCAG” is higher in binding signal: 23800 fluorescence intensity (a.u.) for the first, 57300 fluorescence intensity (a.u.) for the second.

Going from “AATTAACATCAATAACAAAGTGTTGTACTGTAATCATCTTCGGAGTCACCTAGTGCAG” to “TATTTAATTGCAACGAATACAATAGTTTAATCGGATTATACGGAGTCACCTAGTGCAG”, the binding signal rises from 4050 fluorescence intensity (a.u.) to 9360 fluorescence intensity (a.u.).

Going from “TACAATTATGATTTGCCTTCAAATTTGCATTTTCATATTTCGGAGTCACCTAGTGCAG” to “GGTTAATCAATCAATCAGTTAATTACACAATTACTCACATCGGAGTCACCTAGTGCAG”, the binding signal rises from 13500 fluorescence intensity (a.u.) to 57300 fluorescence intensity (a.u.).

Going from “TAGTACTCTCAATTAATTACAAACCACACCATCAAATTCTCGGAGTCACCTAGTGCAG” to “ATAATTAAAACTCAATTAATCACACGTTATTATCACATCGCGGAGTCACCTAGTGCAG”, the binding signal rises from 7020 fluorescence intensity (a.u.) to 14200 fluorescence intensity (a.u.).

Compared with “TACTATTAATCAATCACATATAATTAACAATTAGTGTGATCGGAGTCACCTAGTGCAG”, “TATAATTAATTATTTGCTAGATTTCATTCATATGACAATTCGGAGTCACCTAGTGCAG” is higher in binding signal: 41200 fluorescence intensity (a.u.) for the first, 54600 fluorescence intensity (a.u.) for the second.

Going from “GAAGATTTAATTGCAACAAATTTAATAGTGCAATCGGATCCGGAGTCACCTAGTGCAG” to “ATAATAATTAATATTTCATTAATTATATGCTAACGAGTTTCGGAGTCACCTAGTGCAG”, the binding signal rises from 40800 fluorescence intensity (a.u.) to 43400 fluorescence intensity (a.u.).

Compared with “AAAGATTGCCGAGTTTAATTGCAATCAATTACGGGAAGATCGGAGTCACCTAGTGCAG”, “AGATTAATTAGGCTTAATAGATTCGTCTACGTTTAATACTCGGAGTCACCTAGTGCAG” is lower in binding signal: 52900 fluorescence intensity (a.u.) for the first, 20900 fluorescence intensity (a.u.) for the second.

First: GCCAAATTAGATGGAAAGTTGGTTATATAGGTGTTTATATCGGAGTCACCTAGTGCAG
Second: AATTATACAATCAATCAAATACTGAAATTTAAAATTGGTACGGAGTCACCTAGTGCAG
The binding signal of the first is higher: 29100 fluorescence intensity (a.u.) for the first, 15800 fluorescence intensity (a.u.) for the second.

Compared with “CAAAAGAACAATTATTGATCAACTAATGTACACGTCCCAGCGGAGTCACCTAGTGCAG”, “AGCTGAAATTAAGAACAGACAGACATGATCACAGATCGAGCGGAGTCACCTAGTGCAG” is lower in binding signal: 13900 fluorescence intensity (a.u.) for the first, 10100 fluorescence intensity (a.u.) for the second.

Going from “TGATGATTAGTCGATTACTGTTTTCCTATAGCCATCGTTACGGAGTCACCTAGTGCAG” to “AGGAATATATATAATTTACAAATAACTAAAATTTGATATTCGGAGTCACCTAGTGCAG”, the binding signal falls from 30100 fluorescence intensity (a.u.) to 4110 fluorescence intensity (a.u.).

First: ATCTGTCACATTAGACATAAATAAAATATTTGCGAAATGTCGGAGTCACCTAGTGCAG
Second: AAGTGTTTGTAATTACTAAAATTTTGACATGAATTCAAATCGGAGTCACCTAGTGCAG
The binding signal of the first is lower: 3540 fluorescence intensity (a.u.) for the first, 8700 fluorescence intensity (a.u.) for the second.

First: CCATTAATTATGTTGGACATAATTAAGAGAATTTGCTAAACGGAGTCACCTAGTGCAG
Second: AAATCAATAATTAAATATAGTTTCATAATATATTTATCTTCGGAGTCACCTAGTGCAG
The binding signal of the first is higher: 52300 fluorescence intensity (a.u.) for the first, 22700 fluorescence intensity (a.u.) for the second.

Compared with “GATTATGATTTGGAGAAAATTGCATCCATAAAACATTAATCGGAGTCACCTAGTGCAG”, “TGGTATTTAATTATTTGTTAGAGTCATCATTGGTCTATAACGGAGTCACCTAGTGCAG” is higher in binding signal: 8000 fluorescence intensity (a.u.) for the first, 8940 fluorescence intensity (a.u.) for the second.

Going from “CGATTTCTTGTTTAATTACTAATCAATTTCATACATTCATCGGAGTCACCTAGTGCAG” to “GTTAATTTTGTTTAATTAATGGTGGAAGCAGCCATCATCACGGAGTCACCTAGTGCAG”, the binding signal rises from 13400 fluorescence intensity (a.u.) to 38200 fluorescence intensity (a.u.).

Going from “GAGTAATTACTAATTAGCTGGTACACTCAATCCAGTACGGCGGAGTCACCTAGTGCAG” to “CTTCTAATTTTGTTAATTGGGAAGACATCATAGAGTGGAACGGAGTCACCTAGTGCAG”, the binding signal rises from 59000 fluorescence intensity (a.u.) to 65400 fluorescence intensity (a.u.).
